Screening results deposited in PubChem by several laboratories.
In the library only some 4.5% were active in any assay of this set; here they are far more common.
PrP UTR inh: inhibition of PrP 5' UTR reporter expression. inhibition, % (test concentration not listed). AID 488862. hit rate 0.35% among 340,000. cell-based PrP 5' UTR mRNA reporter, plate reader; in the data active = inhibition above about 52%; also: 0 = median of the neutral control wells
GDH-TPI inh: counter-screen for M. tuberculosis FBA inhibitors: GDH-TPI coupled enzymes. GDH-TPI coupled enzyme counterscreen, NADH absorbance. inhibition, % at 4.8 µM. hit rate 1.2% among 360,000; in the data active = inhibition above about 30%;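 also: 0% = DMSO wells and 100% = wells lacking the enzyme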
PrPC surface inh: inhibitors of human cell surface prion protein PrPC. TR-FRET read-out. inhibition, % at 13.8 µM. hit rate 0.43% among 370,000; in the data active = inhibition above about 24%; also: 0% = median of the test wells and 100% = reference compound wells
BJeLR viability: kills HRASV12-expressing BJeLR cells; BJeLR (HRASV12) viability, CellTiter-Glo ATP luminescence, 48 h; inhibition, % (concentration not given with the values); hit rate 0.17% among 300,000; AID 1554; in the data active = inhibition above about 50%
PfHsp40 yeast: restores yeast growth despite PfHsp40 toxicity; S. cerevisiae expressing PfHsp40, growth rescue, ATP luminescence; growth rescue, % at 12.5 µM; hit rate 0.68% among 340,000; AID 504582; in the data active = growth rescue above about 28%, passing the limit was not always enough;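 also: yeast W303a lacking pdr1 and pdr3 grown in galactose medium; growth measured after three days at 30 °C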
Mtb FBA inh: inhibitors of M. tuberculosis fructose-bisphosphate aldolase. hit rate 2.3% among 360,000. P9WQA3. inhibition, % at 1 µM. purified M. tuberculosis FBA, fluorescence read-out; in the data active = inhibition above about 27%;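 also: 0% = vehicle and 100% = reference inhibitor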
Target sequence (P9WQA3 whole entry, looked up): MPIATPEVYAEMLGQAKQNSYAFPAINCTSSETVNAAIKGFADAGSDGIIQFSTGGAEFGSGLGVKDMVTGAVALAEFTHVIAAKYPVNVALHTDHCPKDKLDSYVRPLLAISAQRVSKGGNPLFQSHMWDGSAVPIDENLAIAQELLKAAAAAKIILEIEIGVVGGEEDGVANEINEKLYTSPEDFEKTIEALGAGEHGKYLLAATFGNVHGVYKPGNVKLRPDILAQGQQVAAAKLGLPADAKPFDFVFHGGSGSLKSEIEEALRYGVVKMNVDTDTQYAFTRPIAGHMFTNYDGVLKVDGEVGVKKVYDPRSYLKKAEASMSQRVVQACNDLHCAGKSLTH
* = called active by the depositor; . = no result shown; + = active, no number.

SMILES	PrP UTR inh	GDH-TPI inh	PrPC surface inh	BJeLR viability	PfHsp40 yeast	Mtb FBA inh
Cn1c2ccccc2c(=O)c2c(=O)n(CCCc3ccccc3)cnc21	.	.	7	.	.	.
COC(=O)C1=C(SC)N(c2ccc(OC)cc2)C(c2ccccc2)CC1=O (centres undefined)	1	33*	6	-1	0	0
O=C(NC(=S)N1CCCC1)c1ccccc1Cl	6	-7	-3	7	0	3
O=C1N/C(=N/S(=O)(=O)c2ccccc2)S/C1=C/c1cccnc1	-27	33*	-6	-3	1	1
Cc1noc(C)c1C(C)C1=CCCCC1 (centres undefined)	.	.	1	.	.	.
CC(=O)c1sc2nc(C)cc(C)c2c1N	-97	19	-31	-3	2	22
Cc1csc2nc(CNS(=O)(=O)c3ccc4c(c3)OCCO4)cn12	-15	9	-3	3	63*	0
O=C1NC(c2ccccc2)=C(c2nc3ccccc3s2)C(c2ccccc2)N1 (centres undefined)	-13	34*	2	1	0	0
O=C(CN1CCN(C2CCCCC2)CC1)Nc1ccccc1-c1ccccc1	-22	3	-13	-5	15	0
Cc1ccc(C(=O)Nc2ccc(C(=O)N/N=C/c3c[nH]c4ccccc34)cc2)cc1	-8	24	20	-9	0	-1
Cc1ccc(C)c(NS(=O)(=O)c2cc(C(=O)NCc3ccncc3)ccc2C)c1	-17	4	1	-6	-2	2
O=C(NN=Cc1c(F)c(F)c(F)c(F)c1F)c1ccc(NS(=O)(=O)c2cccs2)cc1	-9	36*	-2	.	1	-4
CCN(CC)S(=O)(=O)c1cccc(NC(=O)C(=O)c2c(-c3ccccc3)cc3ccccn23)c1	-27	0	-7	0	2	-1
CCn1cc(C(=O)N2CCN(Cc3ccc(C)cc3)CC2)c(=O)c2ccc(C)nc21	.	.	-3	.	.	.
C[n+]1c(-c2ccc(C=NNC(=O)c3ccc(C(=O)NN=Cc4ccc(-c5cn6ccccc6[n+]5C)cc4)cc3)cc2)cn2ccccc21	-30	.	8	.	92*	.
CNC(=O)CSc1n[nH]c(-c2cc(Cl)ccc2OC)n1	4	6	-3	-5	-1	2
Cc1sc2nc(C)n(/N=C/c3ccc(O)cc3)c(=O)c2c1C	-7	40*	0	-3	-2	-3
COc1ccc(/C=C2\SC(=O)N(CC(=O)NC3C=CS(=O)(=O)C3)C2=O)cc1 (centres undefined)	7	48*	-7	-4	0	-3
Cc1nc(N)sc1C(=O)N/N=C/c1c[nH]c2ccccc12	-17	56*	-13	1	-1	-2
COC(=O)[C@]12C[C@H](CC(=O)N3CCSCC3)C(=O)N(Cc3cccc4ccccc34)C1=C[C@H](C1CCCC1)O[C@@H]2C	.	.	9	.	.	.
O=C(OCC(=O)c1c[nH]c2ccccc12)c1ccc([N+](=O)[O-])s1	-28	5	-24	-5	-5	-4
Cc1nc(NCC2CCCO2)c2nnn(Cc3c(F)cccc3Cl)c2n1 (centres undefined)	-8	-1	-3	12	1	-2
O=C(O)c1ccc2c(c1)C(=O)N(c1ccc([N+](=O)[O-])cn1)C2=O	-9	36*	-9	-4	-1	-1
O=C(Cn1cc(C(=O)C(F)(F)F)c2cc(Br)ccc21)N1CCOCC1	-3	11	3	5	0	-4
CC(C)N1CCN(Cc2ccsc2)CC1CCO (centres undefined)	-22	4	-2	-6	1	-1
SMILES	PrP UTR inh	GDH-TPI inh	PrPC surface inh	BJeLR viability	PfHsp40 yeast	Mtb FBA inh
CCNC(=O)C1CCCN(C(=O)c2ccccc2OC(F)(F)F)CC1 (centres undefined)	.	-5	5	.	.	-2
Cc1ccc(NC(=O)CN2C(=O)CCSc3ccccc32)cc1C	.	.	-8	.	.	.
CCC(=O)C1=C(O)C(c2cccc(Oc3ccccc3)c2)CCC1=O (centres undefined)	1	7	11	5	211*	-54
O=C(NNc1c(Cl)cc(Cl)cc1Cl)c1cccc([N+](=O)[O-])c1	9	-4	5	-2	192*	-1
Cc1ccc(/C=N/Nc2nc3ccccc3s2)o1	-107	56*	8	13	8	-4
O=C1c2ccccc2NC(c2ccc(-c3ccc(C(F)(F)F)cc3)o2)N1O (centres undefined)	23	3	3	.	279*	2
Cc1c(Cl)cccc1Nc1ccccc1C(=O)O	-1	9	8	9	1	4
O=C(Nc1ccccc1)Nc1ncc([N+](=O)[O-])s1	-50	-8	3	22	2	-50
COc1ccccc1/C=C1\SC(=O)N(CC(=O)N(C)C2CCS(=O)(=O)C2)C1=O (centres undefined)	-17	31*	-13	3	1	-1
COC(=O)CSc1nc2nc(-c3cccs3)cc(C(F)(F)F)c2c(=O)[nH]1	-3	-4	1	-6	0	7
Cc1cc(C)c(C)c(OCCOCCN2CCN(C)CC2)c1	-14	1	-6	-1	123*	-1
CCc1cc2c(CN3CCN(CC)CC3)cc(=O)oc2cc1O	-21	16	-1	8	-1	+
C/C(=N\NC(=O)c1ccc2c(c1)OCO2)c1ccc(O)cc1	-45	33*	13	0	0	-1
CCOc1ccc(-n2c(SCC(=O)Nc3ccc(S(=O)(=O)Nc4cc(C)nc(C)n4)cc3)nnc2-c2ccc(OC)cc2)cc1	.	.	-2	.	.	.
O=C(O)/C=C\C(=O)Nc1ccccc1F	-11	4	-4	-8	37*	2
COc1ccc(CC(=O)N/N=C/C=C/c2ccc3c(c2)OCO3)cc1OC	.	35*	-14	-7	.	1
O=C(CN1C(=O)NC2(CCCC2)C1=O)Nc1cc(Cl)ccc1N1CCCCC1	1	-3	9	1	16	1
COc1cc2nc(N3CCN(C(=O)C4CCCO4)CC3)nc(N)c2cc1OC (centres undefined)	-2	13	1	-9	0	112*
CC(C)Cc1nc(N2CCC(C(N)=O)CC2)c2nnn(Cc3ccccc3)c2n1	-20	11	-4	-2	-1	1
CCn1c(SCC(=O)Nc2ccccc2)nnc1-c1cccs1	2	6	-8	2	0	5
Cc1ccc(CNC(=O)Cc2cccs2)cc1	-34	13	1	1	-1	3
COc1ccc(CC(=O)Nc2ccc(-c3cn4cccc(C)c4n3)cc2)cc1OC	-1	11	3	-4	1	9
COc1cc(/C=N/N=C2/NC(=O)C(CC(=O)O)S2)ccc1OCc1ccc(Cl)cc1 (centres undefined)	-55	51*	-4	-6	-1	-5
CCOC(=O)CN1C(=O)N[C@@H](c2cccc(F)c2)C(C(C)=O)=C1C	-14	2	3	3	1	-2
COc1ccc(-c2cn3cccnc3n2)cc1NS(=O)(=O)c1ccccc1	-18	14	-7	4	1	15
COC(=O)C1C2c3ccccc3OC1(C)N=c1s/c(=C/c3cn(C)nc3C)c(=O)n12 (centres undefined)	0	55*	-27	-4	1	-7
CC(CC(=O)Nc1ccc2c(c1)c(=O)n(C)n2-c1ccccc1F)c1ccccc1 (centres undefined)	.	11	-1	.	.	139*
CC1(C)CCCC2(C)C1CCC1(C)OC(=O)CCC12 (centres undefined)	.	3	-1	.	.	-1
